# Assay results reported in PubChem BioAssay AID652104 (National Center for Advancing Translational Sciences (NCATS), 2013).
# About 7,200 (1.8%) of roughly 410,000 compounds were called active. Entries that show only a call come without a potency. Inconclusive results (about 7%) are left out. The sample holds actives, similar compounds and a random draw of the others, so the mix is not that of the screen. Calls come from the whole dose curve; as a rule, active = well fitted activation curve with a large enough effect; inconclusive = small, poorly fitted or top-dose-only effect, or another doubt; inactive = no such curve, though single readings can be large or run the other way.
# Assay: qHTS of TDP-43 Inhibitors; note: nearly all actives have a fitted effect of over 50% in size
# Details: TDP-43 expressing yeast growth rescue, BacTiter-Glo, 24 h; series mostly up to 46.1 µM
# How it was run: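 In this qHTS, compounds that restore growth of yeast expressing TDP-43 appear as activators. Cells (OD600=0.02, galactose medium, raffinose-pregrown) are incubated with compound 24 hr at 30 deg C and growth is quantified by BacTiter-Glo.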
# Potency is the fitted concentration of half-maximal effect.
Structure (SMILES),Potency,growth rescue (activation)
O=C(O)C1CCN(c2ccc([N+](=O)[O-])cc2[N+](=O)[O-])CC1,inactive,
Cc1cc(Br)cn2c(Cc3cccc(F)c3)c(-c3cccc(Br)c3)nc12,inactive,
CCOc1ccc(CNC(=O)Cn2cc3c(n2)-c2c(oc(C(=O)N4CCCC4)c2C)CC3)cc1,inactive,
O=C(Oc1cccc(C(=S)N2CCOCC2)c1)c1cccc(Cl)c1,12.6 µM (active),
Cc1ccc(Cl)cc1NC(=O)CCC(=O)N1CC(C)Sc2ccccc21 (stereo unspecified),25.1 µM (active),
CCOc1ccc(Nc2nc3c(S(=O)(=O)c4cccc(Cl)c4)nnn3c3ccsc23)cc1,inactive,
CCOc1ccc(N2CC(C)Cn3c2nc2c3c(=O)n(Cc3c(F)cccc3Cl)c(=O)n2C)cc1 (stereo unspecified),inactive,
CCOc1ccccc1NC(=O)CN1CCCN(Cc2cccc(Cl)c2)S1(=O)=O,inactive,
O=C1CN(C(=O)Nc2ccccc2C(F)(F)F)C(c2ccccc2)c2c(sc3c2CCCC3)N1 (stereo unspecified),inactive,
Cc1cc(NC(=O)CC(C)C)cc(-c2nc3ncccc3o2)c1O,inactive,
Cc1ccc2nc3c(cc(C(=O)NC4CCCCC4)c(=N)n3C(C)C)c(=O)n2c1,inactive,
CCOc1ccc(C(=O)NCC(=O)N2CCN(c3ccc(C(F)(F)F)cn3)CC2)cc1,inactive,
Cc1ccc(CN2CCC(CNC(=O)c3cnn(-c4ccc(C)cc4)c3C3CCN(C(=O)OC(C)(C)C)CC3)CC2)cc1,inactive,
CCOC(=O)c1cnc2c(C)cc(Cl)cc2c1NCCc1ccc(OC)c(OC)c1,inactive,
O=C(Nc1cccc2cccnc12)c1cccc(Cl)c1,14.1 µM (active),
Cc1ccccc1N1CC(C(=O)Nc2ccc3c(c2)OCO3)CC1=O (stereo unspecified),inactive,
Cc1ccc(Cl)cc1NC(=O)CCS(=O)(=O)c1ccc(Br)s1,inactive,
CC(O)(c1cccc(F)c1)c1nc(-c2ccc3c(c2)OCO3)cs1 (stereo unspecified),inactive,
Cc1ccc(NC(=O)CSc2nnc3[nH]c(=O)cc(C)n23)cc1Cl,inactive,
COc1ccc2[nH]c3c(C)c4cc[n+](C)cc4c(C)c3c2c1,inactive,
COc1cccc(CNCc2c(C(=O)O)n(Cc3ccc(C)cc3)c3cc(C)ccc23)c1OC,inactive,
O=C(Nc1nc2ccc(F)cc2s1)c1nc(SCc2ccccc2F)ncc1Cl,inactive,
COc1ccc(-c2ccc(C(=O)NC(C)C)c3occc23)c(C)c1,28.2 µM (active),
Cc1ccc(Nc2c(-c3ccc(C)s3)nc3ccccn23)cc1,inactive,

Structure (SMILES),Potency,growth rescue (activation)
Cc1nnc(N2CCC(C(=O)Nc3ccc(F)cc3)CC2)c2nn(-c3ccc(Cl)cc3)c(C)c12,inactive,
COc1ccc(C2=NC(c3ccncc3)=Nc3ccc(Br)cc3N2)cc1,inactive,
O=c1cnnc(Nc2ccccc2)[nH]1,inactive,
COc1ccc(S(=O)(=O)c2cn(C)c3cc(N4CCCCC4)c(F)cc3c2=O)cc1,inactive,
CCc1ccc2oc(-c3ccc(C)c(NC(=O)/C=C/c4ccco4)c3)nc2c1,inactive,
CN(c1ccccc1)S(=O)(=O)c1cc(C(=O)OCC(=O)N2CCN(C(=O)c3ccco3)CC2)ccc1Cl,inactive,
CC1COc2ccccc2N1S(=O)(=O)c1ccccc1 (stereo unspecified),inactive,
CCOC(=O)CN1C(C(=O)c2ccccc2)=C(OC(=O)C(C)(C)C)c2ccccc2S1(=O)=O,inactive,
O=C(CC1Oc2ccccc2NC1=O)NCc1ccc(F)cc1 (stereo unspecified),inactive,
O=C(Nc1ccc(O)c(-c2nc3ccccc3o2)c1)c1ccc(-c2cccc(Cl)c2)o1,inactive,
COc1ccc(NC(=O)Cn2c(=O)cc(C)c3c(C)nn(-c4cccc(Cl)c4C)c32)cc1OC,inactive,
CCc1ccccc1NC(=O)N1CCN(C(=O)c2nsc3ccccc23)CC1,inactive,
S=c1[nH]nc2c3c4c(sc3ncn12)CCCC4,4.47 µM (active),
CCOc1ccccc1C(=O)NCC(c1ccc(N(C)C)cc1)N1CCCC1 (stereo unspecified),inactive,
Cc1cccc(-n2ccnc2SCC(=O)Nc2cccc3ccccc23)c1C,22.4 µM (active),
CC1CCN(C(=O)CN(c2ccc(Oc3ccccc3)cc2)S(C)(=O)=O)CC1,12.6 µM (active),
O=C(COc1ccc(F)cc1Br)NCC1COc2ccccc2O1 (stereo unspecified),22.4 µM (active),
CC(C)Oc1cc(F)ccc1-c1cc(C(=O)Nc2cccc(Cl)c2)[nH]n1,inactive,
COc1ccc(Cn2ccn(Cc3cccc(OC)c3)c(=O)c2=O)cc1,inactive,
O=C(CC(NCc1cccnc1)C(=O)O)Nc1ccc(O)cc1 (stereo unspecified),inactive,
CC(=O)c1ccc(NC(=O)CSc2nnc(NC(=O)Nc3ccccc3)s2)cc1,inactive,
CC1CCN(S(=O)(=O)c2ccc3c(ccn3CCC(=O)NCc3ccc(N(C)C)cc3)c2)CC1,inactive,
CC1(C(=O)NS(=O)(=O)c2ccc3ccccc3c2)CCN1C(=O)C1(c2ccc(Cl)cc2)CCC1 (stereo unspecified),inactive,
COc1ccccc1NC(=O)C1=C(C)Nc2nc(SCC(=O)c3ccc(C)cc3)nn2C1c1ccccc1C (stereo unspecified),inactive,

Structure (SMILES),Potency,growth rescue (activation)
CCN(CC)S(=O)(=O)c1nnc(NC(=O)COc2ccccc2Cl)s1,inactive,
COc1cccc(C(O)c2nc3ccccc3n2C)c1 (stereo unspecified),inactive,
O=C(CSc1nccn1Cc1ccc(Cl)cc1)NCc1ccccc1,,9.99% [at 9.22 µM] (inactive)
CCNc1nc(-c2cc3ccccc3o2)cs1,14.1 µM (active),
Cc1ccc(Cn2c(=O)n(-c3ccc(C)cc3)c(=O)c3c2c2cc(C)ccc2n3C)cc1,inactive,
COc1ccccc1-c1cc2nc(C)c(CCC(=O)NC3CCCCC3)c(C)n2n1,inactive,
CCN1CCN(Cc2c(O)ccc3oc(C)c(C(=O)Nc4ccc(C)cc4C)c23)CC1,inactive,
CCn1c(CN2C(=O)CSc3ccccc32)n[nH]c1=S,inactive,
O=C(c1cc(-c2ccc(O)cc2)on1)N1CCCc2ccccc21,12.6 µM (active),
O=C(Nc1ccccc1C(F)(F)F)c1cc(-c2ccc(O)cc2)on1,12.6 µM (active),
CCc1ccc(Nc2nn3c(=O)c4cc5c(cc4nc3s2)OCO5)cc1,inactive,
COc1ccc(N2CCN(S(=O)(=O)CCNC(=O)C34CC5CC(CC(C5)C3)C4)CC2)cc1,20 µM (active),
CC1=C(c2ccc(C)cc2)S(=O)(=O)NC1=NCCCN1CCN(c2cc(C)ccc2C)CC1,inactive,
CC(c1ccco1)N(C(=O)Nc1ccccc1)C1CCCCC1 (stereo unspecified),inactive,
COc1ccc(S(=O)(=O)c2c(Nc3ccc(C)cc3)sc(C(=O)c3ccc(C)cc3)c2N)cc1,inactive,
O=C(NCc1ccc(Cl)cc1)c1cc2c(nc3sccn32)s1,inactive,
COc1cccc(CN2CCc3nc(SCC(=O)Nc4ccccc4)[nH]c(=O)c3C2)c1,inactive,
Cc1ccc(C(C)C)c(OCCSc2nc3ccccc3n2CC(=O)O)c1,inactive,
COc1cccc(C(=O)NCC(=O)OCc2cc(=O)n3ccsc3n2)c1,inactive,
O=C(CSC1=NCCS1)Nc1nc(-c2ccccc2)cs1,22.4 µM (active),
CCOC(=O)c1c(S(=O)(=O)N2CCCC(C(=O)NCc3cccc(C)c3)C2)c(C)n(C)c1C (stereo unspecified),inactive,
O=C(CNC(=O)Cc1ccccc1)NCC(=O)OCC(=O)c1ccccc1Cl,inactive,
O=C(Nc1nc2c(s1)CCCC2)c1ccccc1F,inactive,
O=C(NCc1cccnc1)C(=O)NCC(c1cccnc1)N1CCN(c2ccccc2)CC1 (stereo unspecified),inactive,

Structure (SMILES),Potency,growth rescue (activation)
CCC(=O)Nc1cccc(-c2nc3cc(C)ccc3o2)c1,14.1 µM (active),
O=C(COC(=O)/C=C/c1ccc2c(c1)OCO2)NC1CCS(=O)(=O)C1 (stereo unspecified),inactive,
CCCC12CN3CC(C)(CN(C1)C3c1ccccc1Cl)C2=O (stereo unspecified),inactive,
CCC(=O)N1CCc2cc(S(=O)(=O)NC(C(=O)Nc3ccc(C(C)=O)cc3)C(C)C)ccc21 (stereo unspecified),inactive,
COc1ccc([C@H]2CC(=O)C=C(/C=C/c3ccccc3)C2)cc1,inactive,
COc1cc(F)ccc1-c1cc(C(=O)NCC2CCCCC2)[nH]n1,25.1 µM (active),
CCN(C(=O)Cn1c(=O)nc(-c2ccccc2)c2cc(Cl)ccc21)c1cccc(C)c1,inactive,
CC(NC(=O)c1cc2c(=O)n3ccccc3nc2n(C(C)C)c1=N)c1ccccc1 (stereo unspecified),inactive,
CCCNC(=O)CCC(=O)N1Cc2ccccc2Oc2ncccc21,,7.07% [at 9.22 µM] (inactive)
Cc1cccc(CCNC(=O)c2ccc3c(c2)nc2n3CCC(C)C2)c1 (stereo unspecified),inactive,
CCOc1cccc(CNC(=O)c2ccc(N3CCCC3)c(NC(=O)Nc3ccccc3CC)c2)c1,inactive,
CC(C)c1ccc(NS(=O)(=O)c2cn(C)c(=O)n(C)c2=O)cc1,20 µM (active),
CCc1ccc(NC(=O)CCS(=O)(=O)c2cc3c(cc2Cl)NC(=O)CO3)cc1,inactive,
COc1ccc(CCNC(=O)c2ccc(-n3c(C)cc4c3CCCC4)cc2)cc1OC,inactive,
COc1ccc(Cl)cc1NC(=O)c1oc(C)nc1C,inactive,
O=c1cc(Cn2nnc(-c3ccc(Cl)cc3)n2)nc2sccn12,11.2 µM (active),
COc1cc(C(=O)NCCc2csc3nc(-c4ccccc4C)nn23)cc(OC)c1OC,inactive,
O=C(CNC(=O)OCc1ccccc1)NC1CCCCNC1=O (stereo unspecified),inactive,
CCOc1cc(/C=C2\SC(N3CCCC(C)C3)=NC2=O)ccc1O (stereo unspecified),inactive,
CCCCn1cc(S(=O)(=O)c2ccc(OCC)cc2)c(=O)c2cc(OC)c(OC)cc21,inactive,
Cc1ccc(S(=O)Cc2ccc(C(=O)N3CCN(C4CCCCC4)CC3)o2)cc1 (stereo unspecified),inactive,
Cc1ccc2c(c1)c1ncnc(N3CCc4ccccc4C3)c1n2C,22.4 µM (active),
O=C1OC(OC(=O)c2ccccc2Br)C(N2CCOCC2)=C1Cl (stereo unspecified),inactive,
O=C(COc1ccc(Cl)cc1)Nc1ccccc1OCc1cc(=O)n2ccccc2n1,inactive,
